Activity calls are given as the source filed them. Rule for the calls: active = hit-call score of the fitted dose curve at least 0.9, where 1 is the maximum; inactive = score below 0.9.
Experiments:
Settings in all cases: mRNA level, 48 h; actives raise or lower the signal
[1] = read-out: Alkaline Phosphatase, Placental (ALPP) gene, ALPP (gene 250); assay: LTEA_HepaRG_ALPP: Life Technologies and Expression Analysis (LTEA) Assay for Alkaline Phosphatase, Placental (ALPP) gene using HepaRG (AID 2283468);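 for AC50: differentiated human HepaRG liver cells in serum-free induction medium; ALPP transcript by TaqMan qRT-PCR normalized to ACTB GAPDH and POLR2A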
Method in brief: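 Expression of ALPP was quantified by qRT-PCR against three housekeeping genes in human HepaRG cultures treated for 48 h with an eight-point concentration series up to 100 uM. Activity in either direction was fitted relative to 0.5% DMSO.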

[2] = read-out: Bcl-2 (BAD) gene, BAD (gene 572); assay: LTEA_HepaRG_BAD: Life Technologies and Expression Analysis (LTEA) Assay for Bcl-2 (BAD) gene using HepaRG (AID 2283469)
Method in brief: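 HepaRG, 48 h exposure, 8-pt half-log curve from 100 uM in 0.5% DMSO, duplicates. Readout: TaqMan qRT-PCR for BAD mRNA, housekeeping-normalised (ACTB/GAPDH/POLR2A); gain or loss fitted against DMSO baseline.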

[3] = read-out: Bcl-2 (BAX) gene, BAX (gene 581); assay: LTEA_HepaRG_BAX: Life Technologies and Expression Analysis (LTEA) Assay for Bcl-2 (BAX) gene using HepaRG (AID 2283470)
Method in brief: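 Human HepaRG cells treated in duplicate for 48 h across eight concentrations (max 100 uM, 0.5% DMSO); BAX expression measured by qRT-PCR.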

[4] = read-out: adenosine kinase (ADK) gene, ADK (gene 132); assay: LTEA_HepaRG_ADK: Life Technologies and Expression Analysis (LTEA) Assay for adenosine kinase (ADK) gene using HepaRG (AID 2283471)
Method in brief: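 ADK expression quantified by qRT-PCR, normalised to three housekeeping genes, after 48 h exposure of HepaRG cells to eight concentrations (top 100 uM, half-log steps, duplicate, 0.5% DMSO). Up- or down-regulation fitted relative to vehicle.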

[5] = read-out: Alpha-fetoprotein (AFP) gene, AFP (gene 174); assay: LTEA_HepaRG_AFP: Life Technologies and Expression Analysis (LTEA) Assay for Alpha-fetoprotein (AFP) gene using HepaRG (AID 2283472);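 for AC50: AFP transcript by TaqMan qRT-PCR normalized to ACTB GAPDH and POLR2A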
Method in brief: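 Measures AFP mRNA change in HepaRG after 48 h chemical exposure (8 half-log concentrations, highest 100 uM, 0.5% DMSO). Fold change relative to DMSO, fitted in both directions.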

BCL2L11 (gene 10018) = assay: LTEA_HepaRG_BCL2L11: Life Technologies and Expression Analysis (LTEA) Assay for Bcl-2 (BCL2L11) gene using HepaRG (AID 2283473)
Method in brief: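 Cells were plated, cultured 48 h, switched to serum-free induction medium, then dosed in duplicate for 48 h at eight half-log concentrations up to 100 uM. Lysates underwent RNA isolation and TaqMan qRT-PCR; gain or loss versus DMSO was fitted.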

[6] = read-out: Apolipoprotein A-V (APOA5) gene, APOA5 (gene 116519); assay: LTEA_HepaRG_APOA5: Life Technologies and Expression Analysis (LTEA) Assay for Apolipoprotein A-V (APOA5) gene using HepaRG (AID 2283474)
Method in brief: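 Human liver HepaRG cells are treated 48 h with test chemicals (100 uM top, half-log dilutions, 0.5% DMSO). APOA5 mRNA induction or loss is measured by qRT-PCR relative to vehicle.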

[7] = read-out: Apoptosis regulator Bcl-2 (Homo sapiens) (UniProt P10415); assay: LTEA_HepaRG_BCL2: Life Technologies and Expression Analysis (LTEA) Assay for Bcl-2 gene using HepaRG (AID 2283475)
Method in brief: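 Each chemical was tested in duplicate on HepaRG cultures held in serum-free induction medium for 48 h, highest concentration 100 uM with half-log dilutions. Transcript levels came from multiplexed qRT-PCR, normalised to housekeeping genes; activity was scored in either direction relative to DMSO.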

Caspase-3 (Homo sapiens) = Caspase-3 (Homo sapiens) (UniProt P42574); assay: LTEA_HepaRG_CASP3: Life Technologies and Expression Analysis (LTEA) Assay for cysteine-aspartic acid protease (CASP3) using HepaRG (AID 2283477)
Sequence of Caspase-3 (Homo sapiens) (P42574 whole entry, looked up): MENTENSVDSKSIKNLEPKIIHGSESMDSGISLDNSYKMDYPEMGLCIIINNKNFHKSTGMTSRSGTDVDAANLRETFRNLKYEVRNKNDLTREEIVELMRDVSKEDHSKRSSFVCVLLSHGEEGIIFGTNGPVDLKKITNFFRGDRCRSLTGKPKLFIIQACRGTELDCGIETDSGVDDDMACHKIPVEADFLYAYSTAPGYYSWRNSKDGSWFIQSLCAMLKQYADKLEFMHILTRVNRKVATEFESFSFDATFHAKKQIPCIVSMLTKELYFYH
Method in brief: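 In HepaRG liver cells dosed for 48 h at up to 100 uM (eight-point, duplicate), CASP3 expression changes are scored by qRT-PCR. Activity is fitted in both directions with 0.5% DMSO as baseline.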

[8] = read-out: Bcl-2 (BID) gene, BID (gene 637); assay: LTEA_HepaRG_BID: Life Technologies and Expression Analysis (LTEA) Assay for Bcl-2 (BID) gene using HepaRG (AID 2283476)
Method in brief: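 Assay used HepaRG hepatic cells treated 48 h in serum-free medium with half-log dilutions from 100 uM. Endpoint: BID mRNA, qRT-PCR, normalized to ACTB/GAPDH/POLR2A.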

Measured: AC50

Sequence of Apoptosis regulator Bcl-2 (Homo sapiens) (P10415 whole entry, looked up): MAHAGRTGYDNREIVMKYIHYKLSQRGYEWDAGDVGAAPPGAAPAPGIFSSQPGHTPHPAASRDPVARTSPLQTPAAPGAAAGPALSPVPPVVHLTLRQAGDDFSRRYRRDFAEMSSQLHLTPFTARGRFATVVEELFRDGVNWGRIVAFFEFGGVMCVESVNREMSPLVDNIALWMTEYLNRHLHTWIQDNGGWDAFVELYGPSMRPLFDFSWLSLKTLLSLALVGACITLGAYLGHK

CCCCOC(=O)CCCCCCCCC(=O)OCCCC
not listed: [8]
inactive: all other assays above

O=C(N[C@@H](Cc1ccccc1)[C@@H](O)C(=O)N1C[C@@H](O)[C@@H](O)C1)c1cc2cc(Cl)ccc2[nH]1
not listed: [1] | Caspase-3 (Homo sapiens) | [8]
inactive: all other assays above

C[Si]1(C)O[Si](C)(C)O[Si](C)(C)O[Si](C)(C)O1
inactive: all assays above

CCCCCCCCCCCCCCCCCC(=O)O
not listed: [8]
inactive: all other assays above

Clc1cc(Cl)c(Cl)cc1Cl
not listed: [1] | Caspase-3 (Homo sapiens) | [8]
inactive: all other assays above

Cc1ccc2ncccc2c1
not listed: [8]
inactive: all other assays above

Cc1cccc(Nc2cc(Cl)nc(SCC(=O)O)n2)c1C
not listed: [8]
inactive: all other assays above

CCOc1ccc2c(c1)C(C)=CC(C)(C)N2
active: [5] 50 µM | BCL2L11 (gene 10018) 9.92 µM
not listed: [1] | Caspase-3 (Homo sapiens)
inactive: all other assays above

COc1ccc(S(=O)(=O)N2C(=O)[C@@](c3ccccc3OC)(N3C[C@H](O)C[C@H]3C(=O)N(C)C)c3cc(Cl)ccc32)c(OC)c1
active: [1] 29.5 µM | [3] 19 µM | [4] 12.1 µM | [5] 29.4 µM | BCL2L11 (gene 10018) 63.4 µM | [6] 38.5 µM | [7] 50 µM | Caspase-3 (Homo sapiens) 12.2 µM
inactive: [2]

CC=Cc1ccc(O)c(OC)c1
not listed: [8]
inactive: all other assays above

CCCc1cc(=O)[nH]c(=S)[nH]1
not listed: [1] | Caspase-3 (Homo sapiens) | [8]
inactive: all other assays above

CN1CCCC1=O
not listed: [8]
inactive: all other assays above

Cc1cc(NC(=O)C(=O)O)cc(C)c1Oc1ccc(O)c2c1CCC2
active: [5] 9.92 µM
not listed: [8]
inactive: all other assays above

CNC(=O)[C@H]1O[C@@H](n2cnc3c(NCc4cc(Cl)ccc4OCc4cc(C)no4)ncnc32)[C@H](O)[C@@H]1N
not listed: [8]
inactive: all other assays above

COc1cc(S(=O)(=O)O)c(C)cc1N=Nc1c(O)ccc2cc(S(=O)(=O)O)ccc12
not listed: [6] | Caspase-3 (Homo sapiens)
inactive: all other assays above

Cc1cc(=O)[nH]c(=S)[nH]1
not listed: [1] | Caspase-3 (Homo sapiens)
inactive: all other assays above

Oc1ccc2ccccc2c1N=Nc1ccccc1
active: [5] 27.9 µM | BCL2L11 (gene 10018) 15.1 µM | [7] 31.5 µM
not listed: [1]
inactive: all other assays above

O=c1c(O)c(-c2ccc(O)c(O)c2)oc2cc(O)cc(O)c12
active: [5] 79 µM
not listed: [1]
inactive: all other assays above

CN[C@H]1CC[C@@H](c2ccc(Cl)c(Cl)c2)c2ccc(S(N)(=O)=O)cc21
active: [3] 82.6 µM | [5] 23.8 µM
not listed: [1]
inactive: all other assays above

CCc1c(C(=O)NN2CCCCC2)nn(-c2ccc(Cl)cc2Cl)c1-c1ccc(Br)cc1
active: [3] 27.3 µM | [5] 25.1 µM | BCL2L11 (gene 10018) 7.59 µM | [6] 42 µM | [7] 20 µM
inactive: [2] | [4] | [8]

CC(=O)C(C)=CC1C(C)=CCCC1(C)C (configuration not stated)
not listed: [1]
inactive: all other assays above

NS(=O)(=O)c1cc2c(cc1Cl)NCNS2(=O)=O
not listed: [1]
inactive: all other assays above

COc1cc(C=O)ccc1O
not listed: [1]
inactive: all other assays above

Cc1cccc(C)c1O
not listed: [1] | [8]
inactive: all other assays above

O=C(O)Cc1ccccc1Nc1c(Cl)cccc1Cl
active: [5] 19.7 µM
not listed: [1] | [8]
inactive: all other assays above

CC(=O)Oc1ccccc1C(=O)O
not listed: [1] | Caspase-3 (Homo sapiens)
inactive: all other assays above

CCCCCCCCCCCC(=O)OC
not listed: [1]
inactive: all other assays above

NC(=O)Cn1c(=O)cc(CCN2CCN(c3nccc4sccc34)CC2)c2ccc(F)cc21
active: [3] 29 µM | [5] 50 µM | [7] 50 µM
not listed: [1] | [8]
inactive: all other assays above

O=C(OCCCCCOC(=O)c1ccccc1)c1ccccc1
active: [2] 1.95 µM | [3] 1.78 µM | [4] 1.57 µM | [5] 0.77 µM | BCL2L11 (gene 10018) 2.45 µM | [6] 3.02 µM | [7] 1.67 µM | Caspase-3 (Homo sapiens) 0.627 µM

CC1(C)CC(N=C=O)CC(C)(CN=C=O)C1 (configuration not stated)
not listed: [1] | [8]
inactive: all other assays above

Cc1cccc([N+](=O)[O-])c1C
not listed: [1] | Caspase-3 (Homo sapiens)
inactive: all other assays above

Cc1ccc(C)c(O)c1C
not listed: [1]
inactive: all other assays above

O=c1[nH]cc(F)c(=O)[nH]1
active: [6] 70.9 µM
not listed: [1] | Caspase-3 (Homo sapiens)
inactive: all other assays above

CCCCC(CC)COC(=O)CC(C(=O)OCC(CC)CCCC)S(=O)(=O)O (configuration not stated)
active: [2] 80.7 µM | [4] 81.6 µM | Caspase-3 (Homo sapiens) 81 µM
not listed: [1] | [8]
inactive: all other assays above

COCCOC[C@H](CC1(C(=O)NC2CCC(C(=O)O)CC2)CCCC1)C(=O)Oc1ccc2c(c1)CCC2 (some centres not stated)
not listed: [1]
inactive: all other assays above

CCCCCCOCCO
not listed: [1] | [8]
inactive: all other assays above

COC(=O)c1ccc(O)cc1
not listed: [1] | Caspase-3 (Homo sapiens)
inactive: all other assays above

CC1(C)NC(=O)NC1=O
not listed: [1]
inactive: all other assays above

O=[N+]([O-])C(CO)(CO)CO
not listed: [1] | Caspase-3 (Homo sapiens)
inactive: all other assays above

CCOC(=O)C(C)(C)Oc1ccc(Cl)cc1
not listed: [1]
inactive: all other assays above

FC(F)(F)C(F)(F)C(F)(F)C(F)(F)C(F)(F)C(F)(F)CCI
not listed: [1] | Caspase-3 (Homo sapiens)
inactive: all other assays above

CCCCCCCC=O
not listed: [1] | Caspase-3 (Homo sapiens)
inactive: all other assays above

c1cc(-c2ccncc2)ccn1
not listed: [1] | [8]
inactive: all other assays above

Cc1nc(-c2ccc3c(c2)CCN(CCC2CCC(NC(=O)/C=C/c4ccc(F)cc4)CC2)CC3)no1 (configuration not stated)
not listed: [1]
inactive: all other assays above

— PubChem BioAssay (EPA / NIEHS)
